# Results as given in PubChem BioAssay AID1379 (National Center for Advancing Translational Sciences (NCATS), 2008).
# In all, about 200,000 compounds went through this assay and about 560 (0.28%) were called active. Where a call stands in place of a potency, no number is given. The sample as a whole holds a higher share of actives than the screen did. Unmarked numbers belong to inactive results. Calls follow the shape of the dose curve; as a rule, active = well fitted inhibition curve with a large enough effect; inconclusive = small, poorly fitted or top-dose-only effect; inactive = flat fitted curve, though single readings scatter.
# Biological target: Luciferin 4-monooxygenase (Photuris pensylvanica) (UniProt Q27757)
# Experiment: Counterscreen for Luciferase (Kinase-Glo TM) Inhibition; also: nearly all actives have a fitted effect of over 60% in size
# Conditions: ATP luminescence, 8 min; series mostly up to 38.3 µM
# Protocol: NCGC Assay Overview: NIH Molecular Libraries Screening Centers Network [MLSCN] NIH Chemical Genomics Center [NCGC] MLSCN Grant: None Luciferase (Kinase-Glo, Promega Corporation) was assayed for its ability to generate light using ATP and luciferin as substrates. The ATP concentration in the assay (10 uM) was within the linear range of enzyme activity for the assay conditions used.
# NCGC Assay Protocol Summary: Four uL of substrate mix (final concentration, 50 mM imidazole pH 7.2, 50 mM KCl, 7 mM MgCl2, 10 uM ATP, 0.01% Tween 20, 0.05% BSA) was dispensed into white 1536 well plates. Twenty-three nL of compound was delivered by a pin tool and 2 uL of luciferase detection mix (Kinase-Glo, Promega)) was added. Following 8-minute incubation at ambient temperature, luminescence was measured by a ViewLux (Perkin Elmer) at 5 seconds exposure/plate.
# Potency is read from the fitted curve at half-maximal effect.
Compound,"activity change, negative = inhibition",Potency
Cc1cc(C(=O)Cn2cnc3cc([N+](=O)[O-])ccc3c2=O)c(C)n1CC1CCCO1 (configuration not stated),inactive,–
COc1ccc(-c2nc3c(c4c2C[C@H](c2ccccc2)OC4)CN(C(=O)c2ccco2)CC3)c(C)c1,-7.1% [at 7.66 µM],–
CC(=NCc1ccco1)c1c(C(F)(F)F)[nH]n(-c2nc3ccccc3s2)c1=O,–,8.91 µM (active)
CCCCC/C=C\C/C=C\CCCCCCCCCC(=O)O,inactive,–
COc1cccc(C(=O)Nc2ccc(N3CCCC3)cc2)c1,–,4.47 µM (active)
CN1c2ccccc2-c2nc3ccccc3n2C1c1ccco1 (configuration not stated),inactive,–
O=C(C[n+]1ccccc1)N/N=C/c1ccc(O)cc1,inactive,–
COc1cccc(/C=N\NC(=O)C2=NNC(=O)C2C)c1O (configuration not stated),–,12.6 µM (active)
COc1ccc(NC(=O)c2cccc(NC(=O)c3ccco3)c2)c(OC)c1,inactive,–
C#CCCOC(=O)N1C2=NC(C(=O)OC)=C(C(=O)OC)[C@@H]3N(C)c4ccc(OC)cc4[C@]23C[C@H]1C(=O)OC,-8.5% [at 7.66 µM],–
CCCCC/C=C\C/C=C\CCCCCCCCCC(N)=O,inactive,–
COC(=O)C1=C(C(=O)OC)[C@@H]2N(C)c3ccccc3[C@@]23C[C@@H](C(=O)OC)N(S(=O)(=O)c2ccc(Br)cc2)C3=N1,-4.44% [at 7.66 µM],–
COc1cc(OC)c2c(c1)OC(=O)CC2c1cc(OC)c(OC)c(OC)c1 (configuration not stated),inactive,–
Cc1cccc(N=C2NN=C(c3c[nH]c4ccccc34)CS2)c1,inactive,–
COC(=O)C1=C(C(=O)OC)[C@@H]2N(Cc3ccccc3)c3ccccc3[C@@]23C[C@@H](C(=O)OC)N(S(=O)(=O)c2ccc(C(F)(F)F)cc2)C3=N1,-5.51% [at 7.66 µM],–
CCCCCCCC1=Cc2ccc(F)cc2C(C(C(=O)OC)C(=O)OC)N1C(=O)OC (configuration not stated),inactive,–
CC(Nc1oc(-c2ccccc2)nc1-c1ccccc1)c1ccccc1 (configuration not stated),inactive,–
CC1(OC(=O)c2ccc(Cl)nc2)C(=O)Cc2cc(-c3ccsc3)ncc2C1=O (configuration not stated),-0.318% [at 7.66 µM],–
C[C@@H]1C(c2ccc(F)cc2)=NN(c2ccc(Br)cc2)[C@H]1C(=O)N1CCOC1=O,inactive,–
COc1ccc(OC)c(N=Cc2c(O)[nH]c3ccccc23)c1,inactive,–
C=CCC(C)(O)c1ccco1 (configuration not stated),inactive,–
Cc1ccc(-c2nc3ccccc3[nH]2)cc1N,–,6.31 µM (active)

Compound,"activity change, negative = inhibition",Potency
Cc1nn2c3ccccc3nc2n(C)c1=O,inactive,–
Cc1ccccc1-c1ccc(C(=O)O)s1,inactive,–
C=CC1=C2C=C(C3CC3)N(CC(C)C)C=C2C(=O)C(C)(OC(=O)c2ccco2)C1=O (configuration not stated),-1.36% [at 7.66 µM],–
Cc1occc1C(=O)Nc1nnc(C2CCCCC2)s1,inactive,–
CCOC(=O)C1=C(C)c2ccccc2OC1(C)C(=O)OCC (configuration not stated),inactive,–
COc1ccc(C(=O)Nc2ccccc2C(=O)N/N=C/c2ccccc2OC)cc1,–,6.31 µM (active)
C[C@@]12CCC(=O)C=C1CC[C@H]1C2[C@@H](O)C[C@]2(C)[C@@H]1CC[C@@]2(O)C(=O)COC(=O)C1CCCC1 (some centres not stated),-5.73% [at 7.66 µM],–
C=CCN1c2ccccc2[C@]23C[C@@H](C(=O)OC)N(S(=O)(=O)c4ccc([N+](=O)[O-])cc4)C2=NC(C(=O)OC)=C(C(=O)OC)[C@H]13,-1.89% [at 7.66 µM],–
Cc1ccc(-c2cccc([C@H]3[C@@H]4C=CC[C@@H](C)[C@@H]4C(=O)N3Cc3ccccc3)c2)cc1,inactive,–
Cc1cn(C2OC[C@@H](O)[C@@H]2CO)c(=O)[nH]c1=O (some centres not stated),inactive,–
CCCCCCCC[C@@H](O)/C=C/C=C/C=C\[C@@H](O)CCCC(=O)O,inactive,–
C=C(C(C)=O)C(O)c1ccc([N+](=O)[O-])cc1 (configuration not stated),inactive,–
COc1ccc(N=Cc2c(O)[nH]c3ccccc23)cc1OC,inactive,–
CC(C)C1=CC2=CC[C@H]3[C@](C)(C(=O)O)CCC[C@]3(C)C2CC1 (some centres not stated),inactive,–
Cc1ccc(NC(=O)O[C@@H]2C(=O)c3cc(Br)ccc3O[C@H]2c2ccc3c(c2)OCO3)cc1Br,inactive,–
NC1CCN(O)C1=O (configuration not stated),inactive,–
Cc1csc(-c2nc3ccccc3n2C)n1,–,4.47 µM (active)
CCCCC/C=C\C/C=C\CCCCCCCCCC(=O)NCC(=O)O,inactive,–
Cc1cccc([C@H]2[C@@H]3C=CC[C@@H](C)[C@@H]3C(=O)N2Cc2ccccc2)c1,inactive,–
c1csc(-c2nc(-c3ccncc3)no2)c1,inactive,–
C=CC1(C)CC(=O)C2(O)C(C)(O1)C(OC(C)=O)C(O)C1C(C)(C)CCC(O)C12C (configuration not stated),inactive,–
COc1ccc(CCn2c(-c3ccco3)nc3nc4ccccc4nc32)cc1OC,inactive,–

Compound,"activity change, negative = inhibition",Potency
COc1ccc(/C=C2\NC(=O)[C@@H]3Cc4ccccc4CN3C2=O)cc1,inactive,–
COc1cc(OC)c2c(-c3cccc(-c4cccc(N)c4)c3)cc(=O)oc2c1,-2.14% [at 39.9 µM],–
O=C1/C(=C/c2cccs2)CCc2ccccc21,–,11.2 µM (active)
N#Cc1cccc(CS(=O)(=O)c2nnnn2-c2cc(C(F)(F)F)cc(C(F)(F)F)c2)c1,inactive,–
C=C1c2cccc(OC)c2O[C@H](C(=O)OCC)[C@@H]1CCCCCC,0.372% [at 39.9 µM],–
O=C(NCc1ccco1)O[C@@H]1C(=O)c2cc(Br)ccc2O[C@H]1c1ccc2c(c1)OCO2,inactive,–
COc1ccc(-c2nc3c(c4c2C[C@H](c2ccccc2)OC4)CN(S(=O)(=O)c2c(C)noc2C)CC3)c(C)c1,-5.25% [at 7.66 µM],–
CC1=C2[C@@H](O)[C@H]([C@@H](C)C(=O)NCCC(C)C)CC[C@@]2(C)C=CC1=O,inactive,–
CC(C)C[C@H](NC(=O)[C@H](O)[C@H](N)Cc1ccccc1)C(=O)O,inactive,–
O=C1C=C(c2ccccc2)CCC1,inactive,–
CC1=C(C/C=C(\C)CCCC(C)CCCC(C)CCCC(C)C)C(=O)c2ccccc2C1=O (configuration not stated),1.77% [at 39.9 µM],–
Cn1cccc1-c1nc2ccccc2n1C,inactive,–
COC(=O)C(C(=O)OC)[C@@H](NC=O)c1ccccc1,inactive,–
Cc1cc2oc(=O)cc(-c3ccccc3)c2c(C)c1/C=C/c1ccc(F)cc1,1.11% [at 39.9 µM],–
Cc1csc(-c2coc3cc(O[C@@H]4O[C@H](CO)[C@@H](O)[C@@H](O)[C@H]4O)ccc3c2=O)n1,–,3.55 µM (active)
COc1ccc(C2CC(=O)Oc3ccc(C(C)(C)C)cc32)cc1 (configuration not stated),inactive,–
COc1nc(-c2ccc(Cl)cc2)ccc1-c1noc(-c2cccs2)n1,inactive,–
C=C/C1=C/Cc2ccccc2[C@H](C[N+](=O)[O-])C(C(=O)OC)(C(=O)OC)C1,inactive,–
COc1ccc(C(=O)Nc2ccc3c(c2)OCO3)cc1OC,–,12.6 µM (active)
C/C(Nc1ccc2oc(=O)ccc2c1)=C1/C(=O)CC2[C@@H]1C2(C)C (some centres not stated),inactive,–
C=CCC1CCC(=O)N2CCCC12 (configuration not stated),inactive,–
CCCCC/C=C\C/C=C\C/C=C\CCCCCCC(N)=O,inactive,–

Compound,"activity change, negative = inhibition",Potency
CC(C)(Oc1ccc(C2CC2(Cl)Cl)cc1)C(=O)O (configuration not stated),inactive,–
Cc1ccc(S(=O)(=O)N2CCC(=O)N([C@H](COCc3ccccc3)Cc3ccccc3)CC2)cc1,5.82% [at 39.9 µM],–
N/C(=N\OC(=O)c1ccc([N+](=O)[O-])cc1)c1ccccn1,–,8.91 µM (active)
COc1ccc(/C=C2\CCc3ccccc3C2=O)c(OC)c1OC,inactive,–
COc1ccc2c(c1)O[C@@H](c1ccc3c(c1)OCO3)[C@H](OC(=O)NCc1ccco1)C2=O,inactive,–
COc1ccc(-c2cn3ccsc3n2)cc1,inactive,–
CCC1C/C(=C/c2cccs2)C(=O)/C(=C/c2cccs2)C1 (configuration not stated),inactive,–
Cc1ccc(-c2cn3cc([N+](=O)[O-])ccc3n2)cc1,inactive,–
Cc1ccsc1C(=O)OCC(=O)c1cc2ccccc2o1,inactive,–
Cc1ccsc1/C=C1\SC(N2CCOCC2)=NC1=O,–,12.6 µM (active)
O=C1OCCN1C(=O)[C@H]1[C@H](c2ccc(F)cc2)C(c2ccccc2)=NN1c1ccc(Br)cc1,inactive,–
O=C1OCCN1C(=O)[C@H]1[C@H](c2ccccc2)C(c2ccc(F)cc2)=NN1c1ccccc1,4.83% [at 39.9 µM],–
O=C(Cc1cccs1)Nc1nnc(C2CC2)s1,inactive,–
C=CCOC(=O)NC(c1ccc(F)c(F)c1)C(C(=O)COC)C(=O)OC (configuration not stated),inactive,–
CCOC(=O)C1=C(C(=O)OCC)C(C(=O)OCC)N(S(=O)(=O)C(F)(F)F)c2ccccc21 (configuration not stated),inactive,–
COCCn1c(C)cc(C2=NNC(=Nc3ccc(F)cc3)SC2)c1C,inactive,–
O=C(O)C[C@@H]1NC(=O)[C@H](Cc2ccccc2)NC1=O,inactive,–
COc1cc(NC(=O)c2cc([N+](=O)[O-])ccc2Br)ccc1NC(=O)c1ccco1,inactive,–
CCCCCCCCCCCCCCCCO,2.29% [at 39.9 µM],–
CC1=C(/C=C/C(C)=C/C=C/C(C)=C/C=C/C=C(C)/C=C/C=C(C)/C=C/C(=O)[C@]2(C)C[C@@H](O)CC2(C)C)C(C)(C)C[C@H](O)C1,inactive,–
C[C@H]1Cc2c(-c3ccccc3)nc3c(c2CO1)CN(C(=O)C1CC1)CC3,-7.42% [at 7.66 µM],–
COc1cc(/C=C/CO)cc(OC)c1O[C@@H]1O[C@H](CO)[C@@H](O)[C@H](O)[C@H]1O,inactive,–

Compound,"activity change, negative = inhibition",Potency
CCN1C(=O)N[C@@H](CCc2ccccc2)C(C(=O)OC)=C1C,0.314% [at 7.66 µM],–
COc1ccc(Cc2nc(-c3ccccn3)no2)cc1OC,inactive,–
CC1(C)O[C@@H]2C[C@@H]3[C@H]4C[C@@H](F)C5=CC(=O)C=C[C@]5(C)[C@@]4(F)[C@@H](O)C[C@]3(C)[C@]2(C(=O)CO)O1,inactive,–
Cn1c(-c2ccco2)nc2cc3ccccc3cc21,–,12.6 µM (active)
COc1ccc(C(=O)Nc2ccccc2C(=O)N/N=C/c2ccc(O)c(OC)c2)cc1,–,1 µM (active)
C/C=C(\C)C(=O)O[C@H]1CC(C)=C2C(=O)C=C(C)C2[C@@H]2OC(=O)[C@@](C)(OC(=O)C=C(C)C)C21 (some centres not stated),inactive,–
Cc1ccc(-c2cn3cc(C)ccc3n2)cc1,–,11.2 µM (active)
COc1ccc(-c2c(C)cc3oc(=O)cc(-c4ccccc4)c3c2C)cc1F,inactive,–
CCc1cccc(OC2OC(CO)C(O)C(O)C2NC(C)=O)c1 (configuration not stated),inactive,–
CC(C)(C)OC(=O)NCCCC1=CC2=CC(=O)C(C)(OC(=O)c3ccco3)C(=O)C2=CO1 (configuration not stated),inactive,–
C=C(C)C(=O)c1ccc(F)cc1,inactive,–
O=C(Oc1ccccc1)c1ccc2nccnc2c1,inactive,–
COC(=O)N/N=C/c1ccc(/C=N/NC(=O)OC)cc1,inactive,–
CCCCC/C=C\C/C=C\C/C=C\CCCCC(=O)NCC(=O)O,inactive,–
CCCCS(=O)(=O)N1C2=NC(C(=O)OC)=C(C(=O)OC)[C@@H]3N(Cc4ccccc4)c4ccccc4[C@]23C[C@H]1C(=O)OC,-7.24% [at 7.66 µM],–
COc1cccc([C@@H]2Oc3ccc(Br)cc3C(=O)[C@H]2OC(=O)NCCc2ccc(OC)c(OC)c2)c1,inactive,–
COC(=O)C(C(=O)OC)C1c2ccccc2C=C(C2CC2)N1C(=O)OC (configuration not stated),inactive,–
COC(=O)C1=C(C(=O)OC)[C@@H]2Nc3ccccc3[C@@]23C[C@@H](C(=O)OC)N(S(=O)(=O)c2ccc([N+](=O)[O-])cc2)C3=N1,-3.38% [at 7.66 µM],–
COC(=O)C1(C(C)=O)CC2=CC[C@H]3C(=O)N(c4ccccc4)C(=O)[C@H]3[C@@H]2Cc2ccccc2[C@@H]1C[N+](=O)[O-] (some centres not stated),inactive,–
